Assay [1] is described as follows: inhibitors of TNFa-induced NFkB p65 translocation, primary screen, imaging, HUVEC, MLSMR starter and 10KST1 sets (AID 438;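 active = inhibition above 20% together with a positive visual image hit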;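 also: compound added about 3h40 before a 20 min TNFalpha stimulation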;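 as to inhibition: signal is the nuclear over cytoplasmic p65 intensity ratio per well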). The following applies: HUVEC TNFa-induced p65 nuclear translocation; cell count: measured here: nuclei count (cytotoxicity indicator), at 2.08 µM; inhibition: at 2 µM, stronger effect = higher value, 0% TNFa-plus-vehicle, 100% no-TNFa wells.
Assay [2] is described as follows: inhibitors of mutant huntingtin aggregation, primary screen, imaging, exon1htt(103Q)mCFP cells, high-content imaging (AID 483).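 Also: compound exposure lasted 3 days before fixation.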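 As to nuclei count: percent of the per-plate median nuclei count of sample wells.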 The following applies: exon1htt(103Q)mCFP cell line, aggregate imaging, at 2 µM; inhibition of aggregation: stronger effect = higher value; nuclei count: measured here: cell count, toxicity.
Assay [3] in a line: inhibitors of E-selectin induction by TNFa, primary screen, imaging, HUVEC, immunofluorescence, MLSMR starter and 10KST1 sets (AID 487;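 active = visually confirmed hit in the image check and inhibition above 20%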;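 as to inhibition: signal is fraction of cell area covered by stained E-selectin grains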;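 as to nuclei count: 100% = median nuclei count of all wells on the same plate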). The following applies: HUVEC TNFalpha-induced E-selectin immunofluorescence imaging, at 2 µM; inhibition: stronger effect = higher value; nuclei count: measured here: cell number, toxicity.
For assay [4], the target named is Voltage-gated potassium channel subunit beta-2 (Rattus norvegicus) (UniProt P62483). Kind of assay: KvBeta enzyme negative modulators, primary screen, biochemical, NADPH fluorescence (AID 622;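 active = fluorescence slope higher than the sample average by over 3 SD, cut at about -0.22 in these data, passing the limit was not always enough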;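 also: slope of raw intensity against log time taken from 70 to 1610 s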). The following applies: recombinant KvBeta, 4-cyanobenzaldehyde reduction, at 10 µM, stronger effect = higher value.
Voltage-gated potassium channel subunit beta-2 (Rattus norvegicus), sequence (P62483 whole entry, looked up): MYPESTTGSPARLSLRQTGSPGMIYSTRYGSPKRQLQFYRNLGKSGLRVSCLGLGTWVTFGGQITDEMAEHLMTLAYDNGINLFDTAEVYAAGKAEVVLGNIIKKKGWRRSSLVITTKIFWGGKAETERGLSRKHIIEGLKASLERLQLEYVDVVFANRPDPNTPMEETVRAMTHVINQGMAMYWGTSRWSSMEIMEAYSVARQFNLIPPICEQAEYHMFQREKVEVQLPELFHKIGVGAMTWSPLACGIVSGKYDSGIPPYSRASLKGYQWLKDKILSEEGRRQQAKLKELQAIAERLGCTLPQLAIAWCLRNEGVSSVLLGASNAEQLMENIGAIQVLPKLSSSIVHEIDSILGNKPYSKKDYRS
For assay [5] the target is unchanged. Kind of assay: KvBeta positive modulators, primary screen, biochemical, NADPH fluorescence (AID 623;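 active = NADPH fluorescence slope more negative than the mean of all samples by about 3 SD, 99.7% confidence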;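 also: fluorescence intensity change per second fitted from 20 to 320 s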). The following applies: Recombinant KvBeta, NADPH fluorescence decrease slope, 10 min; at 10 µM; stronger effect = lower value.
Assay [6] addresses Alpha-2C adrenergic receptor (Homo sapiens) (UniProt P18825). Description: modulators of alpha2C/GIRK thallium flux, primary screen, cell-based, HEK293 alpha2C/GIRK1/2 (AID 624;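 active = fluorescence slope after compound addition differing from the mean of all screened samples at 99.7% confidence, in either direction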;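 also: slope of fluorescence ratio to pre-addition baseline per second over 15 to 24 s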). The following applies: thallium flux BTC fluorescence, at 10 µM, actives lie on both sides.
Assay [7] in a line: inhibitors of Sendai virus-induced IRF3 signaling, primary screen, TLR/RLR signaling modifier project, cell-based, Sendai virus stimulus, luciferase, 10K MLSCN set (AID 602276;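 active = inhibition at or above 50% at 10 µM; inactive = inhibition below 50%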;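 also: firefly luciferase from ISG56 promoter only with Renilla not read in this screen; 0% = Sendai virus plus DMSO and 100% = medium plus DMSO without virus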). The following applies: HEK293 RL24 IRF3 luciferase reporter, at 10 µM, stronger effect = higher value.
Assay [8] can be described thus: inhibitors of poly I:C-induced TLR3 signaling, primary screen, cell-based, poly I:C stimulus, luciferase, 10K MLSCN set (AID 602277;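 active = inhibition of the reporter signal at or above 50%; inactive = inhibition below 50%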). The following applies: HEK293-TLR3 RL24 IRF3 luciferase reporter, at 10 µM, stronger effect = higher value.

The source made the active and inactive calls.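 The calls were made as follows, unless noted: active = visual image review flags a hit and inhibition of aggregation exceeds 20%; inconclusive = visual hit but inhibition at or below 20%; inactive = no hit on visual image review.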

Alpha-2C adrenergic receptor (Homo sapiens), sequence (P18825 whole entry, looked up): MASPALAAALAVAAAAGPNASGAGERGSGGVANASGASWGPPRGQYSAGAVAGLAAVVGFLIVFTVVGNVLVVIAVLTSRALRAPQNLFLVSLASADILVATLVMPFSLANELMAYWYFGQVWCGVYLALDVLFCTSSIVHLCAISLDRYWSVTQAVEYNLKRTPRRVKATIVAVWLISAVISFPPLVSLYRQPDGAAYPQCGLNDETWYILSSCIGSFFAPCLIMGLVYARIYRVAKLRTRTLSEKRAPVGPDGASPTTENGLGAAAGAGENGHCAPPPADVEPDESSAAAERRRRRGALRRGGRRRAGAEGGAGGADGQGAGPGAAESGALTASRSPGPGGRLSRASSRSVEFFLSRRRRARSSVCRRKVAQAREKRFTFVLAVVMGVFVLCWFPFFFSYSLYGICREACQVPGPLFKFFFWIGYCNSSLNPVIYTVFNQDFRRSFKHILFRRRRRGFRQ

Take `Cc1ccc(-n2nnnc2SCC(=O)Nc2c(C)n(C)n(-c3ccccc3)c2=O)cc1`: in assay [1], the cell count worked out at 637. Further, the inhibition was -1.1% (inactive) in assay [1], -18.7% (inactive) in assay [3], -6.61% (inactive) in assay [7] and -12.3% (inactive) in assay [8]. Further, in assay [2], the inhibition of aggregation is 4.2% (inactive). In addition, the nuclei count in assay [2] stood at 91.4%; in assay [3], 106%. Further, the fluorescence slope in assay [4] was -0.583 (inactive). Moreover, the NADPH fluorescence slope in assay [5] was -1.3e-05 (inactive). The slope in assay [6] was 0.00453 (inactive).
Consider `O=C(CCN1C(=O)COc2ccccc21)NCCCN1CCN(c2ccccc2F)CC1`, for which the cell count in assay [1] turned out to be 660. Also, the inhibition was -7.1% (inactive) in assay [1], -82.2% (inactive) in assay [3], 11.7% (inactive) in assay [7] and 15% (inactive) in assay [8]. In assay [2], the inhibition of aggregation was -1.6% (inactive). The nuclei count in assay [2] worked out at 73.9%; in assay [3], 93.3%. For the same compound, the fluorescence slope in assay [4] is -0.425 (inactive). Moreover, the NADPH fluorescence slope in assay [5] is -2.7e-05 (inactive). The slope in assay [6] is 0.004 (inactive).
For `O=S(=O)(c1ccccc1)N1CCN(S(=O)(=O)c2ccccc2)C1`, the cell count in assay [1] was determined as 281. Also, the inhibition was 5.1% (inactive) in assay [1], -60.7% (inactive) in assay [3], 10.4% (inactive) in assay [7] and 13.2% (inactive) in assay [8]. For the same compound, the inhibition of aggregation in assay [2] is -0.4% (inactive). Besides, the figures for the nuclei count in assay [2] and in assay [3] were 95% and 96.4%, respectively. Moreover, in assay [4], the fluorescence slope is -0.337 (inactive). Besides, the NADPH fluorescence slope in assay [5] was -5.3e-05 (inactive). For the same compound, the slope in assay [6] is 0.00677 (inactive).
In the case of `CCn1c(CSc2nc(C)cc(C)n2)nnc1SCC(=O)Nc1ccccc1`, the cell count in assay [1] is 579. The inhibition in assay [1] is 1.9% (inactive); in assay [3] it was -38.7% (inactive); in assay [7], -15.1% (inactive); in assay [8] it was -10.7% (inactive). Further, in assay [2], the inhibition of aggregation is -15.5% (inactive). Also, the results for the nuclei count in assay [2] and in assay [3] were 101% and 142%, respectively. Moreover, the fluorescence slope in assay [4] is -0.436 (inactive). Also, the NADPH fluorescence slope in assay [5] was -3.8e-05 (inactive). In addition, the slope in assay [6] was 0.00615 (inactive).
For `CC(C)c1nnc(NC(=O)c2ccc(N3C(=O)CCC3=O)cc2)s1`, the cell count in assay [1] is 627. In addition, the inhibition was -8% (inactive) in assay [1], -36.4% (inactive) in assay [3], 4.17% (inactive) in assay [7] and -7.88% (inactive) in assay [8]. Besides, in assay [2], the inhibition of aggregation is 13.9% (inactive). The nuclei count was determined as 110% in assay [2] and 119% in assay [3]. Besides, the fluorescence slope in assay [4] was -0.407 (inactive). Also, in assay [5], the NADPH fluorescence slope was 9.4e-07 (inactive). Further, in assay [6], the slope was 0.00608 (inactive).
For the compound `CCOc1cc(S(=O)(=O)Nc2ccccn2)ccc1F`, the cell count in assay [1] was found to be 382. Moreover, the inhibition is 4.8% (inactive) in assay [1], 29.7% (inactive) in assay [3], 5.64% (inactive) in assay [7] and -11.5% (inactive) in assay [8]. Also, the inhibition of aggregation in assay [2] was 0.1% (inactive). The nuclei count in assay [2] came out at 107%; in assay [3] it was 99.7%. The fluorescence slope in assay [4] is -0.62 (inactive). In assay [5], the NADPH fluorescence slope is 4.6e-06 (inactive). The slope in assay [6] is 0.0046 (inactive).
With `COc1ccc(-c2nnn(CC(=O)c3ccc4c(c3)OCCO4)n2)cc1OC`, the cell count in assay [1] came out at 507. Moreover, the inhibition in assay [1] is -17.7% (inactive); in assay [3] it was 17.9% (inactive); in assay [7], 19.3% (inactive); in assay [8], 19.3% (inactive). Moreover, the inhibition of aggregation in assay [2] was -8.1% (inactive). The figures for the nuclei count in assay [2] and in assay [3] were 122% and 126%, respectively. In assay [4], the fluorescence slope was -0.48 (inactive). Further, the NADPH fluorescence slope in assay [5] was -4.4e-05 (inactive). The slope in assay [6] is 0.00479 (inactive).
Regarding `COc1ccc(-c2nnc(SCC(=O)Nc3ccc(Cl)cc3)n2C)cc1`, in assay [1], the cell count was 327. Besides, the inhibition was -5.5% (inactive) in assay [1], -77.8% (inactive) in assay [3], -16% (inactive) in assay [7] and -1.71% (inactive) in assay [8]. In assay [2], the inhibition of aggregation was -26.9% (inactive). The figures for the nuclei count in assay [2] and in assay [3] were 139% and 122%, respectively. Besides, in assay [4], the fluorescence slope was -0.462 (inactive). Also, in assay [5], the NADPH fluorescence slope was 3.4e-05 (inactive). In assay [6], the slope is 0.00817 (inactive).
Consider `CCOC(=O)NC1(NCc2ccccc2)Oc2ccccc2O1`, for which the cell count in assay [1] worked out at 606. In addition, the inhibition in assay [1] was -12.3% (inactive); in assay [3], -140% (inactive); in assay [7] it was -5.13% (inactive); in assay [8] it was -21.2% (inactive). Besides, the inhibition of aggregation in assay [2] was 9.6% (inactive). Moreover, the nuclei count in assay [2] is 95%; in assay [3] it was 129%. For the same compound, the fluorescence slope in assay [4] is -0.509 (inactive). In addition, in assay [5], the NADPH fluorescence slope is 9e-05 (inactive). Also, the slope in assay [6] is 0.00513 (inactive).
With `Cc1ccc(-n2ncc3c(N4CCCC(C)C4)ncnc32)c(C)c1` (centres undefined), the cell count in assay [1] was 558. The inhibition in assay [1] is 8% (inactive); in assay [3] it was 3.1% (inactive); in assay [7], -57.7% (inactive); in assay [8], -125% (inactive). Further, in assay [2], the inhibition of aggregation is 10.5% (inactive). The nuclei count came out at 85.8% in assay [2] and 93.2% in assay [3]. In addition, in assay [4], the fluorescence slope was -0.527 (inactive). Besides, in assay [5], the NADPH fluorescence slope was -3.3e-05 (inactive). Besides, the slope in assay [6] is 0.00664 (inactive).
On to `O=C(Cn1ncc2c(=O)oc3ccccc3c21)NCC1CCCO1` (centres undefined), for which, in assay [1], the cell count was found to be 725. Also, the inhibition in assay [1] was 6.6% (inactive); in assay [3], -40.1% (inactive); in assay [7] it was 4.27% (inactive); in assay [8], 9.41% (inactive). In assay [2], the inhibition of aggregation is -2.2% (inactive). The values for the nuclei count in assay [2] and in assay [3] were 111% and 125%, respectively. Moreover, the fluorescence slope in assay [4] was -0.61 (inactive). In addition, the NADPH fluorescence slope in assay [5] was -1.2e-05 (inactive). Besides, in assay [6], the slope is 0.0073 (inactive).
For the compound `CCOC(=O)c1oc2cccc(OC(C)=O)c2c1C`, the cell count in assay [1] is 306. In addition, the inhibition is 8.1% (inactive) in assay [1], 24.5% (inactive) in assay [3], -33.6% (inactive) in assay [7] and -89.8% (inactive) in assay [8]. For the same compound, the inhibition of aggregation in assay [2] was 11.2% (inactive). For the same compound, the nuclei count in assay [2] was 97.4%; in assay [3], 85.9%. For the same compound, in assay [4], the fluorescence slope was -0.607 (inactive). Also, the NADPH fluorescence slope in assay [5] is -4.6e-05 (inactive). Besides, in assay [6], the slope was 0.00384 (inactive).
`O=C(CSc1nccn1-c1cccc(Cl)c1)NC1CCCC1`: in assay [1], the cell count is 256. The inhibition was -9.5% (inactive) in assay [1], 39.3% (inactive) in assay [3], 14.4% (inactive) in assay [7] and 29.2% (inactive) in assay [8]. Besides, the inhibition of aggregation in assay [2] is -1.4% (inactive). For the same compound, the nuclei count in assay [2] came out at 95.8%; in assay [3], 95.5%. In addition, in assay [4], the fluorescence slope was -0.618 (inactive). Also, in assay [5], the NADPH fluorescence slope is 3e-05 (inactive). Besides, the slope in assay [6] was 0.00565 (inactive).
`O=C(Nc1ncc(Br)s1)C1CCCN1S(=O)(=O)c1cccc2cccnc12` (centres undefined): the cell count in assay [1] stood at 674. The inhibition in assay [1] was 0.6% (inactive); in assay [3] it was -12.1% (inactive); in assay [7], 4.87% (inactive); in assay [8], 36.5% (inactive). The inhibition of aggregation in assay [2] is 39.7% (inactive). In addition, the values for the nuclei count in assay [2] and in assay [3] were 88.6% and 105%, respectively. Also, the fluorescence slope in assay [4] was -0.583 (inactive). The NADPH fluorescence slope in assay [5] is -2.2e-05 (inactive). Besides, the slope in assay [6] was 0.00689 (inactive).

Values taken from PubChem BioAssay.
